ALR inh: blocks human ALR sulfhydryl oxidase activity; inhibition, % (concentration not given with the values); AID 485317; P55789; 290,000 compounds, 3.8% hits; purified ALR, DTT oxidation, H2O2 HRP-luminol luminescence;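 active means mean replicate inhibition above about 79%, with every replicate also reaching it, limit read from the data; inconclusive means only one of the two criteria met; inactive means mean below limit and not every replicate reaching it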
Target sequence (P55789 whole entry, looked up): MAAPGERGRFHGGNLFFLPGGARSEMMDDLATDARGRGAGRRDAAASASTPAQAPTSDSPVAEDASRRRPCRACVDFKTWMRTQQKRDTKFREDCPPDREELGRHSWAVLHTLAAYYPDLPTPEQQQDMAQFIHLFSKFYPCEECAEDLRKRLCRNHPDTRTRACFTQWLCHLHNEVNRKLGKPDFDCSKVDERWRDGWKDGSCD
AI-2 QS mod: Vibrio harveyi AI-2 quorum sensing modulation; activity change, % at 7.5 µM; 300,000 compounds, 0.4% hits; AID 2094; Vibrio harveyi JMH597 AI-2 luminescence/OD600 ratio, 9 h; stronger effect = lower value; strain lacks LuxN and CqsS sensors; 0 = neutral-control median; in the data active means activity change below about -75%, passing the limit was not always enough; inconclusive means no clear call, values can overlap the other calls;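 further: luminescence divided by OD600 gain over 9 h not by final OD600 alone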
HIF act: HIF pathway transcriptional activation. U2OS HRE-luciferase reporter, luminescence; normalized: DMSO 0%, desferrioxamine 100%. activation, % at 7.5 µM (by protocol). 300,000 compounds, 0.32% hits;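 active means mean activation of at least 10% of the iron chelator positive control signal, with at least half of replicates also reaching 10%; inconclusive means mean and replicate majority disagree about reaching 10%; inactive means mean and most replicates under 10%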
SUMO Mot1 rescue: SUMOylation pathway inhibition by Mot1-301 growth rescue; 320,000 compounds, 1% hits; growth rescue, % at 18.8 µM; AID 2716; S. cerevisiae Mot1-301 growth rescue, ATP luminescence, 38.5C; percent above DMSO median, 100 means doubled;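 active means every valid replicate shows activation above 250% relative to neutral control wells; inactive means the rest, any valid replicate at or below 250%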;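 further: OY570 slx delta 5 strain wells were the positive control but not used for scaling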
Starred values were filed as active, the others as inactive; ? = inconclusive; . = no result given; + = active, no number. Sampled rows, rich in hits. Any-hit rate of the full collection: about 4.8%.

SMILES	ALR inh	AI-2 QS mod	HIF act	SUMO Mot1 rescue
O=C(Nc1cccc(-c2cscn2)c1)C1CCN(Cc2ccccn2)CC1	.	30.8	-0.8	.
O=S(=O)(Nc1ncn[nH]1)c1ccc(Cl)cc1	-9.4	14.8	0.6	122.8
Cc1ccn2cc(-c3cccc([N+](=O)[O-])c3)nc2c1	90.6*	9.9	.	.
CCN(CC)S(=O)(=O)c1ccc(NC(=O)c2ccc(OCC3CCCO3)cc2)cc1 (stereo unspecified)	-2.4	.	.	-8.3
COc1cc(C(=O)Nc2ccncc2)cc(OC)c1OC	-4.1	-2.3	-0.5	7.6
COc1cc(/C=N/NC(=O)C2COc3ccccc3O2)ccc1O (stereo unspecified)	99.1*	3.9	.	20.0
CN(CCCNC(=O)c1cccc(N2CCCC2=O)c1)c1ccccc1	98.4*	10.2	-0.3	-3.8
Cc1ccc(C(=O)N/N=C/c2cc(Br)ccc2O)cn1	-18.6	.	15.6*	7.6
c1ccc2c(c1)CSc1ccccc1N2	98.3*	-23.6	0.4	78.8
COc1ccc(S(=O)(=O)N(C)c2ccc(C(=O)N3CCC(C(N)=O)CC3)cc2)cc1OC	-4.4	24.3	-0.5	345.1*
COc1ccccc1NC(=S)N1CCN(c2cccc(C)c2C)CC1	-11.2	-1.6	-7.1	14.2
COC(=O)[C@]1(C)N[C@H](CN(C)C(=O)c2ccccc2)[C@@H]2C(=O)N(C)C(=O)[C@@H]21	0.3	.	.	-6.5
CCC(C)/C(C)=N/NC(=O)c1ccc(COc2ccc(Cl)c(C)c2)cc1 (stereo unspecified)	99.1*	.	.	125.6
CCCCCCSc1nc(O)c(C2OC(=O)c3c2ccc(OC)c3OC)c(=O)n1-c1ccccc1 (stereo unspecified)	98.0*	13.5	0.0	11.5
Cc1cc(C)c2oc(=O)cc(CN3CCCCC3)c2c1	3.3	12.5	-1.2	-12.3
CN1CCc2nc(SCC(=O)Nc3ccc(F)cc3)c(C#N)cc2C1	99.1*	20.2	2.6	-16.2
O=C1N2CCCc3cccc(c32)C12Nc1ccccc1S2 (stereo unspecified)	.	0.2	0.0	.
CC(=O)N1CCN(c2ccc(Nc3ncnc4c3oc3ccccc34)cc2)CC1	99.2*	15.0	2.7	2.8
CC1(C)S[C@@H]2[C@H](NC(=O)[C@H](N)c3ccccc3)C(=O)N2[C@H]1C(=O)OC1OC(=O)c2ccccc21 (stereo partly specified)	4.8	.	.	20.4
NS(=O)(=O)c1cccc(NC(=O)CN2C(=O)C(=O)N(Cc3ccccc3)C2=O)c1	0.4	.	.	0.2
COc1cc(/C=N/NC(=O)c2nc(C)cc(C)n2)ccc1O	99.0*	30.1	0.3	-0.2
COc1ccc(CC(=O)Nc2cccnc2)cc1	-36.3	3.1	0.2	-8.8
Nc1nc(N2CCN(c3cccc(Cl)c3)CC2)n[nH]1	99.2*	25.2	0.1	51.5
Cn1c(CNc2ccc(O)cc2)nc2ccccc21	98.9*	2.3	1.3	76.4
O=C(CN1CCN(c2ccc(O)cc2)CC1)Nc1cc(S(=O)(=O)N2CCCC2)ccc1Cl	90.3*	12.5	-0.4	83.0
SMILES	ALR inh	AI-2 QS mod	HIF act	SUMO Mot1 rescue
O=[N+]([O-])c1ccc(O)c(/C=N/Nc2nc3ccccc3[nH]2)c1	89.0*	-29.3	-2.3	6.2
COc1ccc(Br)cc1C(C[N+](=O)[O-])c1c(N)n(C)c(=O)n(C)c1=O (stereo unspecified)	37.2	.	-1.0	330.4*
COc1ccc(C(=O)NNC(=O)CN2CCC(n3nnc4cc(F)ccc43)CC2)cc1	0.0	-3.0	0.0	12.2
COc1ccc(N(C(=O)CNC(=O)c2ccco2)C(C(=O)NCC2CCCO2)c2ccccc2)cc1 (stereo unspecified)	0.0	43.5	-0.1	-5.4
CC(C)C(=O)NC(c1ccco1)c1ccc2cccnc2c1O (stereo unspecified)	-3.8	-7.3	21.9*	2.8
N#C/C(=C\c1ccc(N2CCCCC2)o1)C(N)=O	90.1*	16.7	-0.5	-4.8
Cn1c(-c2ccccc2)cnc1NCc1ccccc1	74.3	19.4	-0.1	133.3
COc1cccc(C(=O)OC(C)C(=O)NCC2CCCCC2)c1 (stereo unspecified)	0.9	.	.	86.4
Cn1c(CSc2nc3ccccc3s2)n[nH]c1=S	97.8*	3.7	-0.4	20.2
O=S(=O)(c1cccc(-c2cn3ccccc3n2)c1)N1CCCCC1	-10.1	11.1	0.2	0.3
O=C(Nc1ccc(NC(=O)N2CCN(c3ccccc3O)CC2)cc1)N1CCN(c2ccccc2O)CC1	2.1	26.8	-0.5	-5.7
COc1ccc(-n2cnnc2SCc2cnc(-c3ccccc3)s2)cc1	98.5*	20.2	0.2	7.3
CCOc1ccc(Cl)cc1S(=O)(=O)N1CCC(C(=O)NCc2ccncc2)CC1	-1.5	7.9	-0.1	6.6
O=C(NNC(=S)NC(=O)c1cccnc1)c1ccc(Cl)cc1	65.6	-92.7*	-0.3	-4.5
COc1ccc(-n2c(-c3cnccn3)n[nH]c2=S)cc1	90.3*	11.3	-0.4	-2.2
CCOC(=O)c1c(C)oc2c1c1c(c3ccccc32)OCN(CCCC(=O)O)C1	91.1*	-0.6	2.7	-5.6
Cc1cccc(NC(=O)CSCC(=O)Nc2sccc2C#N)c1	98.4*	-4.5	-15.1	-9.2
COc1cc(/C=C2\SC(=S)N(NC(=O)c3ccncc3)C2=O)ccc1O	98.8*	29.9	0.0	117.1
Cn1c(SCc2ccc(C#N)cc2Cl)nc2ccccc21	95.9*	9.2	2.5	-18.4
O=C(c1ccc2ccccc2c1)N1CCN(c2ccc(C(F)(F)F)cn2)CC1	0.6	29.6	-0.1	315.8*
COC(=O)Cc1c(C)nc2nc(NCc3ccc(Cl)cc3)[nH]n2c1=O	.	35.0	-1.1	-11.6
CC(C)c1ccc(NC(=O)c2cccnc2)cc1	2.3	36.0	2.9	-31.6
CC(C)NS(=O)(=O)c1ccc(NC(=O)Cc2ccsc2)cc1	-1.2	28.2	0.3	-7.7
CN(C)c1ccc(/C=C(/NC(=O)c2ccccc2)C(=O)NCCN2CCOCC2)cc1	99.3*	11.1	0.5	0.0
COc1ccc(-c2cn[nH]c2-c2ccc(OCC(=O)NN)cc2O)cc1OC	-8.2	2.5	0.7	408.5
SMILES	ALR inh	AI-2 QS mod	HIF act	SUMO Mot1 rescue
Cc1ccc(S(=O)(=O)Nc2cc(Cl)c(O)c3ncccc23)cc1	-4.1	-226.8*	0.0	-16.2
OCCc1c[nH]c2ccc(C(F)(F)F)cc12	1.6	24.2	1.8	-29.0
COc1ccccc1N1CCN(S(=O)(=O)c2ccc3c(c2)n(C)c(=O)n3C)CC1	24.6	10.0	0.5	300.7
CCC(c1nnnn1CCOC)N(Cc1cc2cc(C)c(C)cc2[nH]c1=O)CC1CCCO1 (stereo unspecified)	99.1*	24.9	-0.4	-9.0
CCC(=O)N1CCN=C1SCc1ccccc1Cl	99.7*	30.8	.	11.9
CCOc1ccc(NC(=O)CN(C)C(=O)Cn2cnc3c2c(=O)n(C)c(=O)n3C)cc1OCC	-8.3	16.3	0.3	0.6
CCc1nc2ccc(C(=O)NCCCN3CCN(c4ccccc4F)CC3)cc2nc1CC	-11.0	4.3	0.2	-1.6

Assay outcomes: PubChem BioAssay, Broad Institute
